# Experimental data reported in ChEMBL document CHEMBL3988442, “University of Dundee, Small-Polar-MMV Screening Library” (2021).
# For some assays here: Entries with a potency or affinity are not part of this list.
# What was measured:
# [1] = molecular target: T1, Methionyl-tRNA synthetase, putative (Leishmania donovani (strain BPK282A1)) (UniProt E9BF75); assay: Leishmania donovani Methionine tRNA synthetase (LdMetRS):v7. Dose response assay; format: functional; design: conc 80 nM, time 150 minutes
# T1 sequence (whole entry): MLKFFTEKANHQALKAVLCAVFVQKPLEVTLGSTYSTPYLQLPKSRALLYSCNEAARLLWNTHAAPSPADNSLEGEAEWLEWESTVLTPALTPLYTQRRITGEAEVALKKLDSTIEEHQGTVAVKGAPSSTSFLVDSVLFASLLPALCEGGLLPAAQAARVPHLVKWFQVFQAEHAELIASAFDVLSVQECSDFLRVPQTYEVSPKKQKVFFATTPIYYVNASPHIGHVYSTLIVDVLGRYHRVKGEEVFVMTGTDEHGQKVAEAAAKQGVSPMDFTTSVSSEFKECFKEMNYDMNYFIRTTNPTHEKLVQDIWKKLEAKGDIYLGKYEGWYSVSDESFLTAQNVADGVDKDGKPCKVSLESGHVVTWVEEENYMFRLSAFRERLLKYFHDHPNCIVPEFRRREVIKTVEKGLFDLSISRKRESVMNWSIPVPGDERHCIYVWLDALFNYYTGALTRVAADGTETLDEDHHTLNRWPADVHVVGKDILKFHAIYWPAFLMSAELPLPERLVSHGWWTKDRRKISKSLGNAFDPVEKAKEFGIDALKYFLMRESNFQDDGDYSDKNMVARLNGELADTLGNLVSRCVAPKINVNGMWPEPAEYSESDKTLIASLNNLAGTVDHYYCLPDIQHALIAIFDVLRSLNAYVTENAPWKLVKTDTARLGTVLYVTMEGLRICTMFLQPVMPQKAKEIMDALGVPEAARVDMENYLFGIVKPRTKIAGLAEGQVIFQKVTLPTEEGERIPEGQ
# [2] = molecular target: Protein translocase subunit SecA (Escherichia coli (strain K12)) (UniProt P10408); assay: Assay to Identify E. coli SecA ATPase Inhibitors; format: functional; design: scale not given: direction of the effect not stated beside the values; settings: 30 µM
# Protein translocase subunit SecA (Escherichia coli (strain K12)), sequence (P10408 whole entry): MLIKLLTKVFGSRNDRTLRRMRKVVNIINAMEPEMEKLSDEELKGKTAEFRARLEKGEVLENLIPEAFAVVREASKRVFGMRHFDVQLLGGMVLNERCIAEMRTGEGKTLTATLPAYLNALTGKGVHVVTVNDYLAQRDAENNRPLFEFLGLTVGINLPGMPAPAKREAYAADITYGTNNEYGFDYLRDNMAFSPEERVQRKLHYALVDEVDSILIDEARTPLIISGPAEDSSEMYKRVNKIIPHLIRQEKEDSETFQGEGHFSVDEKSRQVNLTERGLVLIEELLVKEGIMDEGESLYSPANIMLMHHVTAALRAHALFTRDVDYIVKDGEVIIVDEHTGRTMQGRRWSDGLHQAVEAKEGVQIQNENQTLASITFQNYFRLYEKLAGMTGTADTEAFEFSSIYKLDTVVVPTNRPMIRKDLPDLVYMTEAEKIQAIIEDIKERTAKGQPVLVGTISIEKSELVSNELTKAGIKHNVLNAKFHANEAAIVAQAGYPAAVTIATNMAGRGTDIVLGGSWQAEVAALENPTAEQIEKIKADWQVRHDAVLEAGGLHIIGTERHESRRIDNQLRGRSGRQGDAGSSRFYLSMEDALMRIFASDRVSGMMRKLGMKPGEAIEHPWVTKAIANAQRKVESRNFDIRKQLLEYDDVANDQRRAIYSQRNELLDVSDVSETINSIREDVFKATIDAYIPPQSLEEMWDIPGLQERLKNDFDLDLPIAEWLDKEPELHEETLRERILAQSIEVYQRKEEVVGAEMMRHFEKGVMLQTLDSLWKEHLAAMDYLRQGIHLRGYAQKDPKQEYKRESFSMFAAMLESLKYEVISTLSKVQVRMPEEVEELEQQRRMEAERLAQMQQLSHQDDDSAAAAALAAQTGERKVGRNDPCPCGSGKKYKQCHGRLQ
# [3] = molecular target: T2, Ubiquitin-activating enzyme e1, putative (Leishmania donovani (strain BPK282A1)) (UniProt E9BSI1); assay: Leishmania donovani Ubiquitin Activating Enzyme (LdE1); format: functional; design: scale not given: direction of the effect not stated beside the values; settings: 30 µM
# T2 sequence (whole entry): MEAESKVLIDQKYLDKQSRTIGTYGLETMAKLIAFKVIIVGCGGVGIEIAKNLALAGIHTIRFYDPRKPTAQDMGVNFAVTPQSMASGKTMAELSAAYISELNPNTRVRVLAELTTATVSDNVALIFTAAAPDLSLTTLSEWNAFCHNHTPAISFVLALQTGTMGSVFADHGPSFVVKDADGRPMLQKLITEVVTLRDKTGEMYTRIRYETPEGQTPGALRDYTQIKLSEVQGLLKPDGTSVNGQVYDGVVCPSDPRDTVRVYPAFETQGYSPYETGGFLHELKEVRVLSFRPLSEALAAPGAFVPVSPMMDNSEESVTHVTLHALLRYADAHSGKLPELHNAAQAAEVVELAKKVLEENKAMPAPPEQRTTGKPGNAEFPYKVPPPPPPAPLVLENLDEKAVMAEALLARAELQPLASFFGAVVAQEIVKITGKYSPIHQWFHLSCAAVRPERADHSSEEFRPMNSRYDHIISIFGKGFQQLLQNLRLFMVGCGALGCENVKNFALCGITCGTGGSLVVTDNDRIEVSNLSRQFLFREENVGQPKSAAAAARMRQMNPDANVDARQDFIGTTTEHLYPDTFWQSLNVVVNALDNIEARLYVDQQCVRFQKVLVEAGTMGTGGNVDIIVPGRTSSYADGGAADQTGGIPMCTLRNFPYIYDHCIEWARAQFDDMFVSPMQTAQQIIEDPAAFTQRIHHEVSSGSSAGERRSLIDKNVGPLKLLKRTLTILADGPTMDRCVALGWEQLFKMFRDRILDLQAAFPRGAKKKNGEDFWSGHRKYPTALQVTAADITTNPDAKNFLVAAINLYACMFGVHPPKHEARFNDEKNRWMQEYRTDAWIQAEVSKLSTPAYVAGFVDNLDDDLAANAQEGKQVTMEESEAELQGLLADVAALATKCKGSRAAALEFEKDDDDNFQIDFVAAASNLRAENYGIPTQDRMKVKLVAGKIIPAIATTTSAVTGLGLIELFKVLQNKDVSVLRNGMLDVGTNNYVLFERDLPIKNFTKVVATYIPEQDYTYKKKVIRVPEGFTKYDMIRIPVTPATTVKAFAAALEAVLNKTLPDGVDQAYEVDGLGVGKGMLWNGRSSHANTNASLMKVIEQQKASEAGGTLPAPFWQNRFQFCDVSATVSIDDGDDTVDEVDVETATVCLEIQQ
# [4] = molecular target: Sialic acid-binding Ig-like lectin 9 (Homo sapiens) (UniProt Q9Y336); assay: Hs-Siglec9 ALPHAscreen SOP 20170721; design: scale not given: direction of the effect not stated beside the values; settings: 10 µM
# Sialic acid-binding Ig-like lectin 9 (Homo sapiens), sequence (Q9Y336 whole entry): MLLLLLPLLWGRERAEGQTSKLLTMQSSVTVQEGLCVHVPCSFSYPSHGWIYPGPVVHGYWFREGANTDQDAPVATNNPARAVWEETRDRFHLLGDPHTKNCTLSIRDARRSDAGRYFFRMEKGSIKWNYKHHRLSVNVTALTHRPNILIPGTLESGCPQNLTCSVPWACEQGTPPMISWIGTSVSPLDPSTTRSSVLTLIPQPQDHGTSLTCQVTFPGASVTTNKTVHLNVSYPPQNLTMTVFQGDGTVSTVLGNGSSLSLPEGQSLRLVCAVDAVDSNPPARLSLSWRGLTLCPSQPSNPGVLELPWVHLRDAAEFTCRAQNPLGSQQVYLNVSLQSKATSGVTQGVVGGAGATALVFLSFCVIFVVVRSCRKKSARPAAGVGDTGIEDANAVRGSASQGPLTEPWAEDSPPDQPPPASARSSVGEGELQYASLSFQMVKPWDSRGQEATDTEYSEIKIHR
# Trypanosoma cruzi = assay: Trypanosoma cruzi phosphomannomutase and mannose-1-phosphate guanylyltransferase assay; format: functional; design: scale not given: direction of the effect not stated beside the values; settings: 10 µM
# [5] = molecular target: T3, Arginase-2, mitochondrial (Homo sapiens) (UniProt P78540); assay: in vitro enzyme assay to detect the production of urea directly proportional to the activity of Arginase II; format: functional; design: scale not given: in the data most compounds retested in dose-response had high values; settings: 33.3 µM
# T3 sequence (whole entry): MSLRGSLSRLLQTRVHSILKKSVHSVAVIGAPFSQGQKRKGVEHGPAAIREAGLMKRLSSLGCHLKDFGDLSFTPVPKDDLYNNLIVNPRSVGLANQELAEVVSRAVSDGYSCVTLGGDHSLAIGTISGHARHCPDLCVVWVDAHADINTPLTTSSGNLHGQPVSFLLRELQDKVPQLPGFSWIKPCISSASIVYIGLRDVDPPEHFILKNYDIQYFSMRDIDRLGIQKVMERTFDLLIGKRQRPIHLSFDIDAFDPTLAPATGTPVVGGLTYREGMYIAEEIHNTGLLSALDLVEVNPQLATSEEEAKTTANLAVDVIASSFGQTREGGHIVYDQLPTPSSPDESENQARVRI
# [6] = molecular target: T4, Proteasome subunit beta (Trypanosoma cruzi) (UniProt O96673); assay: Trypanosoma cruzi proteasome chymotrypsin-like activity (TcProtChymo) assay.; format: functional; design: scale not given: in the data most compounds retested in dose-response had high values; settings: 9.37 µM
# T4 sequence (whole entry): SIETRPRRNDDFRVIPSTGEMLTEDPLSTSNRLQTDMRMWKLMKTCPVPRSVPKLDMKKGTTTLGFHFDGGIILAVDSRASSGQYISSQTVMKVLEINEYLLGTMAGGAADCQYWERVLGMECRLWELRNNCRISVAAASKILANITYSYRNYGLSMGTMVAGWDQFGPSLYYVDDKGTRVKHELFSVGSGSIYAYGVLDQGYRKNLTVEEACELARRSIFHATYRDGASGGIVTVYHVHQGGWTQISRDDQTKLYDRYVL
# Homo sapiens = species on record: Homo sapiens; assay: To identify inhibition of the IFN signalling (Jak-Stat) pathway via expression of an eGFP reporter gene under the control of an IFN-stimulated response element (ISRE) containing MxA promoter.; format: functional; design: scale not given: direction of the effect not stated beside the values; settings: 30 µM
# [7] = molecular target: T5, Tyrosyl-tRNA synthetase, putative (Trypanosoma cruzi (strain CL Brener)) (UniProt Q4DSP6); assay: Trypanosoma cruzi tyrosyl tRNA synthetase (TcYRS) _High Tyrosine SOP; format: functional; design: scale not given: in the data most compounds retested in dose-response had high values; settings: 30 µM
# T5 sequence (whole entry): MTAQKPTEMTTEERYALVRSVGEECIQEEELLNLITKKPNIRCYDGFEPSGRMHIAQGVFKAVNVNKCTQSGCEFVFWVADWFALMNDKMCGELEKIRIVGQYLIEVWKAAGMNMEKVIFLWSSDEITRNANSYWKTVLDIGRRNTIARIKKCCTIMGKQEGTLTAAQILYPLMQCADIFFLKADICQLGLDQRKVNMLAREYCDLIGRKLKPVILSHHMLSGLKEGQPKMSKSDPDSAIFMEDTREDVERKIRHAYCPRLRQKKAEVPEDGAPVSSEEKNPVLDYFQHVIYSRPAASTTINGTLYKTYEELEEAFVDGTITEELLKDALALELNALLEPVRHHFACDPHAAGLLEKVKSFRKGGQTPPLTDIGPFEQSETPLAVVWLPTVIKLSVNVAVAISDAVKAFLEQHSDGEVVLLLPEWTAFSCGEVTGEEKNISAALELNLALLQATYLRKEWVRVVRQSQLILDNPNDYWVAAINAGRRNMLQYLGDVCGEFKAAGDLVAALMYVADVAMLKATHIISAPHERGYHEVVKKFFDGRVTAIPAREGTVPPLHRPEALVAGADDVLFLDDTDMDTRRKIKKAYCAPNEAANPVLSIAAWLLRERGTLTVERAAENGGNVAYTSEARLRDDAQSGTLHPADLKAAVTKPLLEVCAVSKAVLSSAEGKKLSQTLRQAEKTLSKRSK
# [8] = molecular target: T5, Tyrosyl-tRNA synthetase, putative (Trypanosoma cruzi (strain CL Brener)); assay: Trypanosoma cruzi tyrosyl tRNA synthetase (TcYRS) SOP; format: functional; design: scale not given: direction of the effect not stated beside the values; settings: 30 µM
# [9] = molecular target: Chromo domain-containing protein 1 (Saccharomyces cerevisiae (strain ATCC 204508 / S288c) (Baker's yeast)) (UniProt P32657); assay: ScCHD-1 Enzyme Inhibition Assay; format: functional; design: scale not given: in the data most compounds retested in dose-response had high values; settings: 30 µM
# Chromo domain-containing protein 1 (Saccharomyces cerevisiae (strain ATCC 204508 / S288c) (Baker's yeast)), sequence (P32657 whole entry, the tested form may be a part): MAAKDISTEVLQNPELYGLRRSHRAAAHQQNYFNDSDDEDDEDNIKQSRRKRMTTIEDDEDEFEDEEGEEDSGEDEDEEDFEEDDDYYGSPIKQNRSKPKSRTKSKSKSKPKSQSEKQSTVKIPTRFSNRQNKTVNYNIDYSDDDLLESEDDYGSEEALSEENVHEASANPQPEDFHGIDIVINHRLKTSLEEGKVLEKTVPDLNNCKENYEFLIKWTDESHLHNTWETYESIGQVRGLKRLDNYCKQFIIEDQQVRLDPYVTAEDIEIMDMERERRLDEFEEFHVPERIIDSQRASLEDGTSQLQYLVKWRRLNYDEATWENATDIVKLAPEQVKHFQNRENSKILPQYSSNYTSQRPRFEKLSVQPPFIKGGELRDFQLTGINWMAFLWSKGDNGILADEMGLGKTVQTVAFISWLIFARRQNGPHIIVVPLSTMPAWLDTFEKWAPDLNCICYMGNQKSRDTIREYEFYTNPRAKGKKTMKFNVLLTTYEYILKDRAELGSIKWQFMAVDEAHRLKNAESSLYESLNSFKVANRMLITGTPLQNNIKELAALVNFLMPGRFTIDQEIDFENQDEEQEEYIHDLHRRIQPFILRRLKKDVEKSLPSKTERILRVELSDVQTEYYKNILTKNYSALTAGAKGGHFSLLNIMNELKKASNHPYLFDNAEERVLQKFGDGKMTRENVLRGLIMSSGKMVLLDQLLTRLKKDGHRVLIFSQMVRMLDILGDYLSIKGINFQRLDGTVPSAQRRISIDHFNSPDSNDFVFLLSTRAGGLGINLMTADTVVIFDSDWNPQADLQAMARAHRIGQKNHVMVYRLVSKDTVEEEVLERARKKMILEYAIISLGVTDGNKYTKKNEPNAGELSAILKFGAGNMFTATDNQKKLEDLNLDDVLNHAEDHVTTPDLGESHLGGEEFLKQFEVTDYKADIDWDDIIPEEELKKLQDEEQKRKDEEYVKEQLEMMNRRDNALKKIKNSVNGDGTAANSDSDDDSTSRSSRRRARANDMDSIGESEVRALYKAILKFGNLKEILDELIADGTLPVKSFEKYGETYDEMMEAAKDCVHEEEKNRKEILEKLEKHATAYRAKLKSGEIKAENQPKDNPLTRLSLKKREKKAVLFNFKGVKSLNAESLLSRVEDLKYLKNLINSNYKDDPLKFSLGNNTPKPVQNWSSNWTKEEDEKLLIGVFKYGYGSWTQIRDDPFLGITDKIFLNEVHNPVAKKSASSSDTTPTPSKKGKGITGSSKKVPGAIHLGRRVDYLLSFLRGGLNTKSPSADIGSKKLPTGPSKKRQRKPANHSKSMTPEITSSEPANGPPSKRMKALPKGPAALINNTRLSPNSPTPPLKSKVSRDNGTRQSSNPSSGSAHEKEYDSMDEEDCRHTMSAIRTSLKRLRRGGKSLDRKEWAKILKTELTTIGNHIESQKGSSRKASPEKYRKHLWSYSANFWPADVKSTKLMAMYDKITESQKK
SMILES,"PXC50 ([1]; BOTTOM 3.334115973, HILLSLOPE 1.087838863, MAX_EFFECT 53.16698656, TOP 83.15988554)",PXC50 ([1]; MAX_EFFECT 37.68115942),PXC50 ([1]; MAX_EFFECT 40.13605442),PXC50 ([1]; MAX_EFFECT 44.81658692),PXC50 ([1]; MAX_EFFECT 49.91243433),PXC50 ([1]; MAX_EFFECT 33.33333333),PXC50 ([1]; MAX_EFFECT 43.95393474),PXC50 ([1]; MAX_EFFECT 49.10394265),PXC50 ([1]; MAX_EFFECT 49.8349835),PXC50 ([1]; MAX_EFFECT 55.07246377),Percent Effect [2] [%],Percent Effect [3] [%],Percent Effect [4] [%],Percent Effect (Trypanosoma cruzi) [%],Percent Effect [5] [%],Percent Effect [6] [%],Percent Effect (Homo sapiens) [%],Percent Effect [7] [%],Percent Effect [8] [%],Percent Effect [9] [%]
COc1ccccc1C1(CNc2nnc(C)c(C)c2C#N)CCCC1,4.21,< 4,< 4,< 4,< 4,,,,,,,,,,,,,,,
NC[C@H]1CC[C@H](C(NC(=O)c2cccc(F)c2)c2ccccn2)CC1 (stereo not given in full),,,,,,< 4,< 4,< 4,< 4,< 4,0.535,12,-8.09,6.51,-0.443,9.36,8.62,31.8,45,-26.3
